From paper PMC6212790, “How bacterial xenogeneic silencer rok distinguishes foreign from self DNA in its resident genome” come the findings set out here.

The full ranking holds about 33,000 sequences; the median of “e-score” is about -0.037, and the highest 2% start at about 0.34. The sample holds the highest values, similar sequences and a random draw of the others, so the mix is not that of the screen.

The target of this test is T1, GST-Rok (full length) (Bacillus subtilis subsp. subtilis str. …, UniProt O34857 1-191).
T1 sequence: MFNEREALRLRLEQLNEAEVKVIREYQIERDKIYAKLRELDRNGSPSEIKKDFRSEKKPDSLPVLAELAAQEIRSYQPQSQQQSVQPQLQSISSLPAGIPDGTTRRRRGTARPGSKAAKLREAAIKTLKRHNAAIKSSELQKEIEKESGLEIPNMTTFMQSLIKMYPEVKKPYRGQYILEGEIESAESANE
In words: protein binding microarray; Rok is a gene silencer of Bacillus subtilis; high values mean tight binding. To be noted: protein: recombinant; tags: GST (pTH5325, pDEST15-Magic modified); dsDNA, one strand shown. The essentials:
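Each has a 25-mer constant primer and a 35-mer variable part from a de Bruijn sequence of order 10, covering every non-palindromic 8-mer at least 32 times (palindromic 16). Preference for each 8-mer is given as a rank-based, unitless enrichment score (E-score). Its range runs from 0.5 (most favored) to −0.5 (most disfavored).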
For the sequence AGATGCAA, the binding signal came out at -0.00215 E-score.

ACATATGG: the binding signal came to 0.168 E-score.

ACAAGTCG: the binding signal was -0.122 E-score.

As for ATACTAAA, the binding signal was 0.391 E-score.

Take CGTGACCA: the binding signal was -0.0921 E-score.

As to AATGTAGC, the binding signal worked out at 0.221 E-score.

Turning to AGTAGAAC, the binding signal was found to be 0.267 E-score.

ACGAGAAA: the binding signal is -0.0804 E-score.

Take TGCCAGCA: the binding signal worked out at 0.156 E-score.

AATATCTG: the binding signal was found to be 0.268 E-score.

As for AATAAATG, the binding signal came out at 0.295 E-score.

AGATGTAA: the binding signal was found to be 0.17 E-score.

Take ATCTACAC: the binding signal was determined as 0.348 E-score.

With AAGCAGAA, the binding signal was 0.142 E-score.

CAAACCAG: the binding signal is -0.185 E-score.

As for GATTATAA, the binding signal amounted to 0.208 E-score.

For CTACTACC, the binding signal is 0.303 E-score.

In the case of CTCCGAAA, the binding signal was -0.0499 E-score.

In the case of TACATGTA, the binding signal worked out at 0.339 E-score.

For GCCCACTA, the binding signal is 0.00538 E-score.

Take ACCTCCAA: the binding signal stood at -0.0283 E-score.

As for CGACTGAC, the binding signal was 0.00526 E-score.

On to CTTATATC, for which the binding signal is 0.141 E-score.

For AACTACAG, the binding signal is 0.337 E-score.

Consider CCTCTTGA, for which the binding signal was -0.196 E-score.

With GCGACTTA, the binding signal was 0.0295 E-score.

On to TAAAATTA, for which the binding signal was determined as 0.199 E-score.

With CGCGACAG, the binding signal amounted to 0.0354 E-score.

As to GAAAATAC, the binding signal was 0.351 E-score.

Regarding CGCGGTTA, the binding signal was determined as -0.0283 E-score.

Take ACTTTTAA: the binding signal is 0.158 E-score.

As for AATAGTAT, the binding signal worked out at 0.292 E-score.

As to CTCTCTAC, the binding signal is 0.0296 E-score.

Regarding CACCTATA, the binding signal was 0.214 E-score.

In the case of ATATTATC, the binding signal came out at 0.319 E-score.

Regarding AGTGGCAG, the binding signal is -0.029 E-score.

For the sequence CTATACAC, the binding signal came to 0.216 E-score.

With ATTTTACG, the binding signal was determined as 0.219 E-score.

Turning to CGATTATA, the binding signal is 0.215 E-score.

With CACAACCG, the binding signal amounted to 0.019 E-score.

Regarding CTTATATA, the binding signal was 0.253 E-score.

Regarding AAAATTAC, the binding signal came to 0.248 E-score.

For the sequence GTGCTATA, the binding signal is 0.147 E-score.

Consider AAGTATAG, for which the binding signal is 0.127 E-score.

On to AGTAGTAT, for which the binding signal was determined as 0.405 E-score.

For the sequence ATACTAGG, the binding signal was 0.225 E-score.

Regarding CAAGTATA, the binding signal was 0.204 E-score.

With GGAGCAAC, the binding signal stood at -0.104 E-score.

Regarding ATATTTTG, the binding signal is 0.297 E-score.

In the case of CGGTAGAA, the binding signal amounted to 0.417 E-score.

Turning to GGCAGTAC, the binding signal was -0.0236 E-score.

On to AAATACTA, for which the binding signal is 0.454 E-score.

For the sequence GATCGAAA, the binding signal is -0.0281 E-score.

As to CATACCGC, the binding signal was -0.0931 E-score.

As for GACTAATA, the binding signal worked out at 0.225 E-score.

With AGTACTGG, the binding signal is 0.156 E-score.

On to CTGCGCTA, for which the binding signal is -0.143 E-score.

Consider CATACTAA, for which the binding signal was 0.125 E-score.

For AATATAGT, the binding signal amounted to 0.359 E-score.

Turning to ACCCGCAG, the binding signal is -0.2 E-score.

Consider ATATATAT, for which the binding signal came to 0.471 E-score.

Turning to AATTGACG, the binding signal amounted to 0.213 E-score.

For AAATTACC, the binding signal was 0.347 E-score.

As to CTTTACGC, the binding signal was 0.177 E-score.

For CATATTAA, the binding signal came to 0.268 E-score.

On to ATTGGTAA, for which the binding signal stood at 0.265 E-score.

For ACTATAGT, the binding signal came out at 0.409 E-score.

Regarding CAATAATA, the binding signal came out at 0.352 E-score.

In the case of CACGTATA, the binding signal was 0.243 E-score.

With AGAGGACT, the binding signal is -0.176 E-score.

As for GTAGTTAA, the binding signal is 0.431 E-score.

As to GATATAGA, the binding signal was found to be 0.228 E-score.

As for CTGGAACA, the binding signal was determined as -0.0188 E-score.

In the case of CTAATCGC, the binding signal came out at 0.18 E-score.

Consider CAAAGACC, for which the binding signal amounted to -0.0604 E-score.

On to GTAACTAC, for which the binding signal was determined as 0.394 E-score.

As for GCTGGCAC, the binding signal stood at -0.181 E-score.

With AATTTAAG, the binding signal is 0.18 E-score.

With AACTAGTG, the binding signal worked out at 0.39 E-score.

Consider CAAGTTAA, for which the binding signal was 0.0371 E-score.

Take AATCTAAC: the binding signal is 0.189 E-score.

Regarding AGCGGTTA, the binding signal is -0.138 E-score.

Regarding ATTGTATA, the binding signal amounted to 0.32 E-score.

Take CATCTACA: the binding signal is 0.177 E-score.

For the sequence CCCGTACG, the binding signal worked out at -0.101 E-score.

In the case of AGGCACTG, the binding signal was found to be -0.0252 E-score.

ACCATGTA: the binding signal worked out at 0.385 E-score.

AATTTCGA: the binding signal worked out at 0.352 E-score.

As for ATCGATAA, the binding signal was 0.332 E-score.

In the case of CATTATAC, the binding signal was 0.265 E-score.

GAATCTCC: the binding signal amounted to 0.00693 E-score.

For AACCAGAG, the binding signal came out at -0.187 E-score.

As for ACTAGTCA, the binding signal was determined as 0.352 E-score.

ATGCAGGA: the binding signal was 0.0987 E-score.

ACGGTAGC: the binding signal amounted to 0.139 E-score.

On to GCCGCATA, for which the binding signal came out at -0.186 E-score.

Take CTACAGGA: the binding signal was determined as -0.04 E-score.

For the sequence AACATTAA, the binding signal was 0.133 E-score.

As to ATCTATTA, the binding signal was 0.312 E-score.

Turning to GCAGACGC, the binding signal came to -0.181 E-score.

As for ATTTATTG, the binding signal was 0.348 E-score.

With ATACATGA, the binding signal is 0.294 E-score.

With TATGGTCA, the binding signal was -0.0127 E-score.

For AGTAGCTA, the binding signal worked out at 0.386 E-score.

Turning to ACATCATC, the binding signal was -0.0524 E-score.

Turning to GCGTGAAC, the binding signal worked out at 0.00198 E-score.

In the case of CTACAGAC, the binding signal worked out at 0.12 E-score.

Turning to ACTGATAA, the binding signal is 0.273 E-score.

On to GCAATTTA, for which the binding signal was 0.279 E-score.
